# Source: PubChem BioAssay (NCI)
# Compounds without any hit were thinned out: in the full panel of roughly 83,000, 20% have a hit.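 How to read the values: 0–100, growth inhibition (40 = 60% inhibited); 0, no net growth; -100 to 0, cell death (-40 = 40% of starting cells died; -100 = all dead).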 Unmarked numbers belong to inactive results. The source made the active and inactive calls. How the source made its calls: active means growth percent below 10; inactive means the rest.
# Test system: NCI-H322M lung
# Test: NCI-60 one-dose screen, 48 h (100 = growth as untreated, 0 = no growth, -100 = all killed)
# Settings: 10 µM
row,SMILES,growth
1,O=C(/C=C/c1ccc(Br)cc1)c1nc2ccccc2n1Cc1ccc(Br)cc1,39%
2,COC(=O)CCn1c(-c2ccc(-n3cc(-c4ccc(O[C@H]5O[C@@H]6OC7(C)CC[C@H]8[C@H](C)CC[C@@H]([C@H]5C)[C@@]68OO7)cc4)nn3)cc2)nc2ccccc21,46.7%
3,CC1=C(C=O)C2=C(C)C3(CC3)[C@@](C)(O)C(=O)C2=C1,67.2%
4,N#C[Se]CC(=O)Nc1cccc(C(F)(F)F)c1,-19.6% (active)
5,CCC[Se]C(=O)c1ccc(C(=O)[Se]CCC)s1,-33.4% (active)
6,C[C@H]1[C@@H](CC(=O)N[C@@H](Cc2coc3ccccc23)B(O)O)O[C@@H]2OC3(C)CC[C@H]4[C@H](C)CC[C@@H]1[C@@]24OO3,19.6%
7,O=C(/C=C/c1ccco1)c1nc2ccccc2n1Cc1ccc(F)cc1,79.2%
8,COC(=O)C[C@](O)(CCC(C)C)C(=O)O[C@H]1C(OC)=C[C@@]23CCCN2CCc2cc4c(cc2[C@@H]13)OCO4,-9.27% (active)
9,C[C@H]1[C@H](OC(=O)CCC(=O)N(CCCc2cn(-c3ccc(C#N)cc3)nn2)CCNc2ccnc3cc(Cl)ccc23)O[C@@H]2OC3(C)CC[C@H]4[C@H](C)CC[C@@H]1[C@@]24OO3,82.9%

# Test system: HOP-62 NSCLC
# Test: as above
# Settings: 10 µM
row,SMILES,growth
1,COc1cc2cc(C(=O)N3C[C@@H](CCl)c4c3cc(OC(=O)N3CCN(C)[C@@H]5CSSC[C@H]53)c3ccccc43)[nH]c2c(OC)c1OC,-19.1% (active)
2,CC1=C(CCC=O)C2=C(C)C3(CC3)[C@@](C)(O)C(=O)C2=C1,-62.7% (active)
3,COC(=O)C[C@](O)(CCC(C)C)C(=O)O[C@@H]1C(OC)=C[C@]23CCCN2CCc2cc4c(cc2[C@H]13)OCO4,-50.4% (active)
4,O=C(/C=C/c1ccc(Cl)cc1)c1nc2ccccc2n1Cc1ccc(F)cc1,17.7%
5,CC[C@]12C=CCN3CC[C@@]4(c5ccc(OC)cc5N(C)[C@H]4[C@@](O)(C(=O)OC)[C@@H]1OC(=O)CCC[P+](C1CCCCC1)(C1CCCCC1)C1CCCCC1)[C@@H]32,4.26% (active)
6,CC1=C2C(=C[C@@](C)(COP(=O)(Oc3ccccc3)Oc3ccccc3)[C@@H]2O)C(=O)[C@@](C)(O)C12CC2,-88.4% (active)
7,CC(=O)Oc1ccccc1C(=O)NC([Se])=NC1CCCCC1,9.51% (active)
8,CCOP(=O)(CC(F)(F)C(F)(F)F)OCC,90.9%
9,CC(C)C[C@H](NC(=O)CNC(=O)C[C@H]1O[C@@H]2OC3(C)CC[C@H]4[C@H](C)CC[C@@H]([C@H]1C)[C@@]24OO3)B(O)O,-17% (active)
10,C[C@H]1[C@@H](Oc2ccc(-c3cn(-c4ccnc5cc(Cl)ccc45)nn3)cc2)O[C@@H]2OC3(C)CC[C@H]4[C@H](C)CC[C@@H]1[C@@]24OO3,46.3%
11,C[C@H]1[C@H](OC(=O)CCC(=O)N(CCCc2cn(-c3ccc([N+](=O)[O-])cc3)nn2)CCNc2ccnc3cc(Cl)ccc23)O[C@@H]2OC3(C)CC[C@H]4[C@H](C)CC[C@@H]1[C@@]24OO3,69.4%
12,COc1cc2cc(C(=O)N3C[C@@H](CCl)c4c3cc(OC(=O)N3CCN(C)[C@@H]5CSSC[C@@H]53)c3ccccc43)[nH]c2c(OC)c1OC,-32.3% (active)
13,COc1cc2cc(C(=O)N3C[C@@H](CCl)c4c3cc(OC(=O)N3CCN(C(=O)CCC(=O)N5CCN(C)CC5)[C@@H]5CSSC[C@@H]53)c3ccccc43)[nH]c2c(OC)c1OC,-55.3% (active)
14,COC(=O)c1ccc(-n2cc(CCCN(CCNc3ccnc4cc(Cl)ccc34)C(=O)CCC(=O)O[C@@H]3O[C@@H]4OC5(C)CC[C@H]6[C@H](C)CC[C@@H]([C@H]3C)[C@@]46OO5)nn2)cc1,64.5%
15,O=C([Se]C1C=CCCC1)c1ccc(C(=O)[Se]C2C=CCCC2)s1 (stereo not drawn),-50.6% (active)
16,O=C(/C=C/c1cccc(Br)c1)c1nc2ccccc2n1Cc1ccc(F)cc1,38.3%
17,CC[C@]12C=CCN3CC[C@@]4(c5ccc(OC)cc5N(C)[C@H]4[C@@](O)(C(=O)OC)[C@@H]1OC(=O)CCC[P+](c1ccc(C)cc1)(c1ccc(C)cc1)c1ccc(C)cc1)[C@@H]32,-81.6% (active)
18,O=C(NC([Se])=NC1CCCCC1)c1ccccc1,15.3%
19,O=C(/C=C/c1ccc(F)cc1)c1nc2ccccc2n1Cc1ccc(F)cc1,-1.76% (active)
